Measurements taken from PubChem BioAssay AID2685 (National Center for Advancing Translational Sciences (NCATS), 2010).
About 2,100 (0.66%) of roughly 320,000 compounds were called active. Another 53% or so got no clear call; they are omitted. Calls come from the whole dose curve; as a rule, active = well fitted inhibition curve with a large enough effect in the signal ratio, with a control signal flat (not every such curve was filed as active); inconclusive = small, poorly fitted or top-dose-only effect, or effect the other way, or a change in a side signal; inactive = flat fitted curve, though single readings scatter; the % refers to the signal ratio. For the sample, actives were picked, then their nearest neighbours and some compounds at random.

Assay: qHTS Assay for Lipid Storage Modulators in Drosophila S3 Cells;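 for cell number change: cells counted by Cell Tracker Red CMTPX staining in the red channel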; for lipid storage change, negative = inhibition: % is set by controls: 0 for no effect and ±100 for the full control effect
Settings: BODIPY lipid droplet fluorescence, 18-24 h, cells fed with added oleic acid; cell number change: measured here: cell count max response; series mostly up to 46.1 µM; lipid storage change, negative = inhibition: at the top concentration
In short: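 Laser-scanning cytometry quantifies lipid droplet accumulation (500–530 nm total intensity; droplet/cell object ratio) in oleic acid-fed (400 uM added) Drosophila S3 cells treated with a concentration series. 20 uM Triacsin C defined 100% inhibition.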
Potency is the fitted concentration of half-maximal effect.

Which “lipid storage change, negative = inhibition” value does the source give for `CCc1noc(C)c1C(=O)Nc1ccccc1N1CCOCC1` here?
The value was 24.3% (inactive).

Which results are given for `Cn1c(SCC(=O)NCc2ccco2)nnc1-c1ccccc1`?
lipid storage change, negative = inhibition: -2.43% (inactive); cell number change: -3.55%

Which results are given for `COCCNC(=O)Cn1nc(C(F)(F)F)c(Cl)c1C`?
lipid storage change, negative = inhibition: -2.82% (inactive); cell number change: -6.82%

Which results are given for `COc1cc(NS(=O)(=O)c2ccc(N/C=C\C(=O)c3ccc(F)cc3)cc2)nc(OC)n1`?
lipid storage change, negative = inhibition: 10.9% (inactive); cell number change: 2.61%

Which results are given for `O=C(O)CCCCN1C(=O)/C(=C\c2ccc(OCc3ccccc3)c(OCc3ccccc3)c2)SC1=S`?
lipid storage change, negative = inhibition: -12.4% (inactive); cell number change: -10.9%

With `Cc1ccccc1NC(=O)C(=O)NC(C)CCc1ccccc1` (centres undefined) as the compound, how does the Potency read?
Its Potency is 7.31 µM (active).

What about the cell number change of the same compound?
The cell number change was 7.44%.

For `CC(C)CCNC(=O)C1CCCN1C(=O)NC1CCCCC1` (centres undefined), which “lipid storage change, negative = inhibition” value is on record?
Its value is 0.129% (inactive).

What about the cell number change of the same compound?
Its cell number change is -5.55%.

With `CCC/C(C)=N/NC(=O)c1ccccc1O` as the compound, how does the “lipid storage change, negative = inhibition” value read?
Its value is -0.436% (inactive).

And the cell number change?
The cell number change was 9.25%.

For `CCSc1nc(-c2ccccc2)c2cc(Cl)ccc2n1`, which “lipid storage change, negative = inhibition” value is on record?
The value was 2.19% (inactive).

And the cell number change?
The cell number change was -8.68%.

Which “lipid storage change, negative = inhibition” value does the source give for `CCN(CC)CCNC(=O)c1cc(Br)c(N)cc1OC` here?
The value was 1.26% (inactive).

And the cell number change?
The cell number change was 6.76%.

Which results are given for `CCCN(CC(=O)Nc1ccccc1OC)C(=O)CCC(=O)c1ccc(F)cc1`?
Potency: 0.82 µM (active); cell number change: -6.3%

For `O=C(COc1cccc(-n2cnnn2)c1)Nc1ccccc1`, which “lipid storage change, negative = inhibition” value is on record?
Its value is -13.1% (inactive).

And the cell number change?
Its cell number change is -12.3%.

With `COc1ccccc1C1(CC(=O)O)CCOC(C(C)C)C1` (centres undefined) as the compound, how does the “lipid storage change, negative = inhibition” value read?
Its value is -17.5% (inactive).

What about the cell number change of the same compound?
Its cell number change is -4.59%.

Which results are given for `CC(C)CN(CC(C)C)C(=O)COn1nnc2ccc(S(=O)(=O)N3CCOCC3)cc21`?
lipid storage change, negative = inhibition: 4.64% (inactive); cell number change: 3.81%

What does the source list for `O=C(Nc1nnc(-c2cccs2)o1)C1CC1`?
lipid storage change, negative = inhibition: -0.337% (inactive); cell number change: -5.18%

With `O=C(O)COc1ccc2oc3c(c2c1)CCCC3` as the compound, how does the “outcome” value read?
Its value is “inactive”.

What about the cell number change of the same compound?
Its cell number change is 21.3%.

For `COc1ccc(N(CC(=O)NCc2ccccc2OC)S(=O)(=O)c2ccccc2)cc1`, which Potency is on record?
The Potency was 8.2 µM (active).

And the cell number change?
The cell number change was 10.9%.

For `COc1ccc(NC(=O)C2CCCN2C(=O)NCc2ccccc2)c(OC)c1` (centres undefined), which “lipid storage change, negative = inhibition” value is on record?
The value was 5.39% (inactive).

What about the cell number change of the same compound?
Its cell number change is -2.72%.

Which “lipid storage change, negative = inhibition” value does the source give for `Cc1n[nH]c(C)c1S(=O)(=O)N1CCc2ccccc21` here?
Its value is 11.4% (inactive).

What about the cell number change of the same compound?
Its cell number change is -2.98%.

With `COc1cc(C(C[N+](=O)[O-])c2c(C)cc3ccccn23)ccc1O` (centres undefined) as the compound, how does the Potency read?
Its Potency is 0.651 µM (active).

What about the cell number change of the same compound?
Its cell number change is 15.3%.

Which “lipid storage change, negative = inhibition” value does the source give for `Cc1ccc(C)c(S(=O)(=O)NCc2ccc(C(=O)N3CC(C)OC(C)C3)cc2)c1` (centres undefined) here?
Its value is -12.4% (inactive).

And the cell number change?
Its cell number change is -9.56%.

What does the source list for `Cc1sc2ncnc(N=Nc3c(O)[nH]c4ccccc34)c2c1C`?
Potency: 20.6 µM (active); cell number change: -22%

With `N#Cc1nc(Cc2ccccc2)oc1NCc1ccccc1` as the compound, how does the “lipid storage change, negative = inhibition” value read?
The value was -3.57% (inactive).

And the cell number change?
The cell number change was -21%.

What does the source list for `Cc1ccc(-c2nc(NCc3ccco3)n(C(=O)c3ccco3)n2)cc1`?
lipid storage change, negative = inhibition: -2.37% (inactive); cell number change: -0.0963%

With `C#CCN(C(=O)c1ccc(OC)c(OC2CCN(C(C)C)CC2)c1)C1CCCCC1` as the compound, how does the “lipid storage change, negative = inhibition” value read?
The value was 14.3% (inactive).

What about the cell number change of the same compound?
The cell number change was 13.3%.

For `CCOc1ccc(N(CC(=O)NCCSCc2ccccc2)S(C)(=O)=O)cc1`, which “lipid storage change, negative = inhibition” value is on record?
The value was -19.5% (inactive).

And the cell number change?
The cell number change was 10.5%.

What does the source list for `C=CCn1cccc(C(=O)Nc2ccc(SC)cc2)c1=O`?
Potency: 4.11 µM (active); cell number change: 16.6%

With `O=C(Nc1ccc2oc(-c3cccnc3)nc2c1)c1ccc([N+](=O)[O-])o1` as the compound, how does the Potency read?
Its Potency is 3.66 µM (active).

And the cell number change?
Its cell number change is -27.4%.

With `N/C(=N\OC(=O)Cc1ccccc1[N+](=O)[O-])c1cccc(Br)c1` as the compound, how does the “lipid storage change, negative = inhibition” value read?
Its value is -1.94% (inactive).

What about the cell number change of the same compound?
Its cell number change is -2.3%.

For `CN(C)S(=O)(=O)c1cccc(COC(=O)CCNC(=O)c2ccc([N+](=O)[O-])cc2)c1`, which Potency is on record?
Its Potency is 2.31 µM (active).

And the cell number change?
Its cell number change is 9.78%.

For `CCc1nn(CCCC(=O)NCc2ccccc2C)c(=O)c2cc3occc3n12`, which “outcome” value is on record?
Its value is “inactive”.

And the cell number change?
The cell number change was -19.5%.

For `COC(=O)c1ccc(N2C(=O)c3cc(N4CCOCC4)c([N+](=O)[O-])cc3C2=O)cc1`, which “lipid storage change, negative = inhibition” value is on record?
The value was 1.86% (inactive).

What about the cell number change of the same compound?
The cell number change was 0.29%.

For `COc1cccc(NC(=O)COC(=O)CCS(=O)(=O)c2ccc(C)cc2)c1`, which “outcome” value is on record?
Its value is “inactive”.

For `Cc1nn(Cc2ccccc2)c(C)c1NC(=O)CCCn1nc([N+](=O)[O-])c(Cl)c1C`, which “lipid storage change, negative = inhibition” value is on record?
Its value is -17.1% (inactive).

What about the cell number change of the same compound?
Its cell number change is -5.3%.

With `Nc1nc(-c2ccccc2)c(-c2ccccc2)s1` as the compound, how does the “outcome” value read?
Its value is “inactive”.

For `N#Cc1ccc(C(=O)OCCCc2cc3ccccc3c(=O)o2)cc1`, which “lipid storage change, negative = inhibition” value is on record?
Its value is 9.51% (inactive).

And the cell number change?
The cell number change was 18%.

Which “lipid storage change, negative = inhibition” value does the source give for `COc1cc(Cl)c(S(=O)(=O)NCCCn2ccnc2)cc1Cl` here?
Its value is -3.68% (inactive).

What about the cell number change of the same compound?
Its cell number change is 29%.

For `COC(=O)c1cccc(NC(=O)NC(=O)c2ccccc2Cl)c1`, which “lipid storage change, negative = inhibition” value is on record?
The value was -0.414% (inactive).

And the cell number change?
The cell number change was -8.19%.

Which “outcome” value does the source give for `CCOc1ccc(/C=C/c2nc(C#N)c(NCCCN(C)C)o2)cc1` here?
The value was “inactive”.

And the cell number change?
Its cell number change is -6.82%.

With `CCc1ccccc1Nc1nn2c(=O)c3ccc(C(=O)NCc4cccs4)cc3nc2s1` as the compound, how does the “lipid storage change, negative = inhibition” value read?
Its value is -18.5% (inactive).

And the cell number change?
The cell number change was -9.06%.

For `CCOC(=O)Cn1nnc(-c2ccc(OCC(C)C)cc2)n1`, which “lipid storage change, negative = inhibition” value is on record?
Its value is -1.83% (inactive).

What about the cell number change of the same compound?
The cell number change was -1.1%.

Which “outcome” value does the source give for `CC(C(=O)N1CCc2ccccc21)N1CCN(Cc2ccc(Cl)cc2)CC1` (centres undefined) here?
The value was “inactive”.

What about the cell number change of the same compound?
Its cell number change is -3.17%.

Which Potency does the source give for `CCOC(=O)C1(C)NC(c2ccc(O)cc2)C2C(=O)N(c3ccccc3)C(=O)C21` (centres undefined) here?
The Potency was 20.6 µM (active).

What about the cell number change of the same compound?
Its cell number change is 13.7%.

Which “lipid storage change, negative = inhibition” value does the source give for `COc1ccc(-n2nnnc2SCC(=O)NNC(=O)c2ccc([N+](=O)[O-])cc2)cc1` here?
Its value is 14.8% (inactive).

What about the cell number change of the same compound?
Its cell number change is 9.64%.

Which Potency does the source give for `Cc1nnc(NC(=O)c2sc3nc(-c4cccs4)cc(C(F)(F)F)c3c2N)s1` here?
The Potency was 9.2 µM (active).

What about the cell number change of the same compound?
The cell number change was 18.6%.

For `O=C1NCCCC1C(=O)NCCN1C(=O)CCC1=O` (centres undefined), which “lipid storage change, negative = inhibition” value is on record?
Its value is 0.15% (inactive).

And the cell number change?
The cell number change was -2.23%.
